We go through 29 compounds from PubChem BioAssay (NCATS).

In assay [1] the target is Catechol O-methyltransferase (Homo sapiens) (UniProt P21964). The assay is described as follows: Confirmatory Screen for Target Class Profiling of Small Molecule Inhibitors of Methyltransferases (AID 1745852). For activity change, negative = inhibition: % is set by controls: 0 for no effect and ±100 for the full control effect. Note: potency is the fitted concentration of half-maximal effect. The following applies: MTase-Glo luminescence, SAH detection, recombinant enzyme; measured here: COMT max response; stronger effect = lower value.
Catechol O-methyltransferase (Homo sapiens), sequence (P21964 whole entry, looked up): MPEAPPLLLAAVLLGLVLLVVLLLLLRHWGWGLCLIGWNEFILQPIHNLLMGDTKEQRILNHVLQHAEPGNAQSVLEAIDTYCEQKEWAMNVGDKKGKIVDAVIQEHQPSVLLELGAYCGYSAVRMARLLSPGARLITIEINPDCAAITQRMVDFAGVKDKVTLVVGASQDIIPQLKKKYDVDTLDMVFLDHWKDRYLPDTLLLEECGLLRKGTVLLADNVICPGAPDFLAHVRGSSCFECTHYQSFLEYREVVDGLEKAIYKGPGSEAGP
Assay [2] has as its target Guanidinoacetate N-methyltransferase (Homo sapiens) (UniProt Q14353). The description is as above. The following applies: MTase-Glo luminescence, SAH detection, recombinant enzyme; activity change, negative = inhibition: at 57.3 µM (top of the series) unless noted; series mostly up to 57.3 µM.
In assay [3] the target is Nicotinamide N-methyltransferase (Homo sapiens) (UniProt P40261). The assay is described as above. To be noted: MTase-Glo luminescence, SAH detection, recombinant enzyme; measured here: NNMT max response; stronger effect = lower value.
Nicotinamide N-methyltransferase (Homo sapiens), sequence (P40261 whole entry, looked up): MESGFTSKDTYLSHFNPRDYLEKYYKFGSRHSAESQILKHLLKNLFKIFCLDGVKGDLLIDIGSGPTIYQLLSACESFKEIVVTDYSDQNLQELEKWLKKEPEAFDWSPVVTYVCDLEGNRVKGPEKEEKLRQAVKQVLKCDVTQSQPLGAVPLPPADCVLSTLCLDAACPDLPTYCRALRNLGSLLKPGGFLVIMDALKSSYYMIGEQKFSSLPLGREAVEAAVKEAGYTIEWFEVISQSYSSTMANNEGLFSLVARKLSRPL
The target of assay [4] is Phenylethanolamine N-methyltransferase (Homo sapiens) (UniProt P11086). The assay is described as above. The following applies: MTase-Glo luminescence, SAH detection, recombinant enzyme; measured here: PNMT max response; stronger effect = lower value.
Phenylethanolamine N-methyltransferase (Homo sapiens), sequence (P11086 whole entry, looked up): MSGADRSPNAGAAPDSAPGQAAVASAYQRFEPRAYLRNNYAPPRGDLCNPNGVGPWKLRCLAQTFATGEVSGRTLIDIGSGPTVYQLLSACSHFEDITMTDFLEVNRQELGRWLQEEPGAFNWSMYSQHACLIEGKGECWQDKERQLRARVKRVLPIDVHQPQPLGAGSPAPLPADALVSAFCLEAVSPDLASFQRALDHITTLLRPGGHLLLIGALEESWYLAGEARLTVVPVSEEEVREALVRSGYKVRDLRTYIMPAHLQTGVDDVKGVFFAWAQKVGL
Assay [5] deals with Glutathione peroxidase 1 (Homo sapiens) (UniProt P07203). The experiment in a line: Primary qHTS Assay for Inhibitors of Recombinant Selenoprotein Glutathione Peroxidase 1 (GPX1) (AID 1845191; active = well fitted curve in the direction sought with a large enough effect; an effect the other way counts as inactive or inconclusive; note: potency is the fitted concentration of half-maximal effect; nearly all actives have a fitted effect of over 65% in size). The following applies: recombinant GPX1, GR-coupled NADPH fluorescence, 15 min; series mostly up to 48.8 µM. In a few lines: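 10 nM GPX1 + cpd, 30 min RT; start w/ 1 mM GSH, 0.5 mM cumene hydroperoxide, 0.5 mM NADPH, 100 nM GR, 0.01% BSA; buffer 50 mM Tris-HCl pH 7.5, 2 mM EDTA, 150 mM NaCl; Fl 340/450, 0 & 15 min.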
Glutathione peroxidase 1 (Homo sapiens), sequence (P07203 whole entry, looked up): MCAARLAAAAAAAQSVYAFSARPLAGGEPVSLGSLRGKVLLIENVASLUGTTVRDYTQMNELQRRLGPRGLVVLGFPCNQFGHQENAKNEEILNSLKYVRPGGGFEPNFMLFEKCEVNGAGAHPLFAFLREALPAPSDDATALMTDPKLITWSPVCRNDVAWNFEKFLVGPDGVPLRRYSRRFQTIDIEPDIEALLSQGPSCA
For orientation: In qHTS, concentration-response curves come from the screen itself.

Assay [6] is described as follows: NCATS anti-infectives library activity on HEK293 viability as a counter-qHTS vs the C. elegans viability qHTS (AID 1745854; active = well fitted curve in the direction sought with a large enough effect; an effect the other way counts as inactive or inconclusive;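 note: HEK293 cells exposed to compounds for 24 hr before the viability read; % is set by controls: 0 for no effect and ±100 for the full control effect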). The following applies: HEK293 viability counter-screen; series mostly up to 41.8 µM. In a few lines:
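HEK293 cells (1,500/well) exposed 24 hr at 37C to 1:5 titrations, up to 41.7 uM final; counter-screen to a C. elegans viability qHTS. Viability by CellTiter-Glo luminescence after 10 min at room temperature; digitonin as control.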

A short description of assay [7]: qHTS drug screen for cell cycle checkpoint inhibitors in PARPi-resistant BRCA-mutant ovarian cancer cell lines. (AID 1963452). The following applies: PEO1/OlaR viability, CellTiter-Glo luminescence, 96 h, stronger effect = lower value. In a few lines: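 PEO1, PEO4 and PEO1/OlaR ovarian cancer cells, 600 per well, exposed 96 h at 37C to a dilution series. Viability read by CellTiter-Glo luminescence, normalized to DMSO and empty wells; activity summarized as Z-AUC.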

Molecules are shown by their SMILES. Inconclusive results are not listed. The source made the active and inactive calls. Unless noted, calls come from the whole dose curve.

As for `COC(=O)c1cc2n(n1)CC(C)(C(=O)NC1CCC(C)CC1)N(Cc1ccc(OC)cc1OC)C2=O` (centres undefined), the results for the activity in assay [1], in assay [3] and in assay [4] were -11.6%, -66.9% and -13.3%, respectively. Also, the activity change, negative = inhibition in assay [2] is -7.55%.

Regarding `COc1ccc(-c2nnn3c2nc(N2CCOCC2)c2ccccc23)cc1`, the activity in assay [1] was -38.9%; in assay [3] it was -27.8%; in assay [4] it was -35.3%. Also, the Potency in assay [2] is 19.2 µM (active).

Turning to `Cc1noc(C)c1[S+](=O)([O-])N1CCn2c(nn(-c3ccc(C(F)(F)F)cc3)c2=O)C1`, the activity in assay [1] was -1.02%; in assay [3], -3.73%; in assay [4], -10.3%. Also, the activity change, negative = inhibition in assay [2] is -1.81%.

On to `COc1ncccc1-c1cc2c(ccn2CC2CCN([S+](C)(=O)[O-])CC2)c(N2CCOCC2)n1`, for which the activity in assay [1] is -8.55%; in assay [3] it was -94.7%; in assay [4], -10.8%. Also, the activity change, negative = inhibition in assay [2] was determined as 1.38%.

Regarding `CC1CC(C)CN(S(=O)(=O)c2ccc3c(c2)oc(=O)n3CC(=O)Nc2ccc(F)cc2)C1` (centres undefined), the figures for the activity in assay [1], in assay [3] and in assay [4] were 4.26%, -4.58% and -42.5%, respectively. Besides, the activity change, negative = inhibition in assay [2] stood at 0%.

As for `CCCC1c2cccn2CCN1C(=O)Nc1cc(Cl)c(OC)cc1OC` (centres undefined), the activity in assay [1] is -9.49%; in assay [3] it was -17.5%; in assay [4], -8.84%. For the same compound, in assay [2], the activity change, negative = inhibition is -6.89%.

Take `O=C(CCc1nnc2n(CCc3ccccc3)c(=O)c3ccccc3n12)N1CCN(c2ccccc2)CC1`: the activity in assay [1] was 0%; in assay [3], -41%; in assay [4], 0.144%. The activity change, negative = inhibition in assay [2] came out at 0%.

Take `COc1ccc(-c2cc(C(=O)NCc3cccnc3)c3c(c2)N(C)CCO3)cc1OC`: the activity was 3.17% in assay [1], -0.0858% in assay [3] and -0.493% in assay [4]. Also, in assay [2], the activity change, negative = inhibition worked out at 8.84% [at 85.7 µM].

Consider `Cc1ccc(N(C)S(=O)(=O)c2ccc3c(c2)n(C)c(=O)n3C)cc1`, for which the activity in assay [1] is -6.35%; in assay [3] it was -47%; in assay [4], -7.47%. Moreover, the Potency in assay [2] is 0.192 µM (active).

Take `CN1CCC(N2CC[C@H](c3nc4ccc(C(F)(F)F)cc4[nH]3)C2)CC1`: the figures for the activity in assay [1], in assay [3] and in assay [4] were 7.98%, 10.1% and 7.95%, respectively. Further, the activity change, negative = inhibition in assay [2] amounted to 9.6% [at 85.7 µM].

Regarding `CCCC1c2cccn2CCN1C(=O)Nc1ccc(OC)cc1` (centres undefined), the activity in assay [1] was -6.82%; in assay [3], -13.3%; in assay [4], -7.43%. For the same compound, in assay [2], the activity change, negative = inhibition was -3.73%.

`CCCn1c(=O)c2ccccc2n2c(=O)n(CC(=O)c3cccc(Cl)c3)nc12`: the activity is -8.93% in assay [1], -46.1% in assay [3] and -9.61% in assay [4]. Moreover, the activity change, negative = inhibition in assay [2] is -4.81%.

As to `O=C(Nc1ccc2ncnc(N3CCCCC3)c2c1)C1CCCCC1`, the activity in assay [1] is -75.6%; in assay [3] it was -81.1%; in assay [4], -86.5%. In assay [2], the Potency was 19.2 µM (active).

Turning to `CC(C)c1ccc(NC(=O)Cn2c(=O)oc3cc(S(=O)(=O)NCc4ccccc4)ccc32)cc1`, the activity was 0% in assay [1], -3.77% in assay [3] and 0% in assay [4]. The activity change, negative = inhibition in assay [2] is 0%.

As to `C1=C(c2nc(-c3ccncc3)cc3c2ccn3Cc2cccnc2)CCOC1`, the results for the activity in assay [1], in assay [3] and in assay [4] were -19%, -8.71% and -24.5%, respectively. Also, in assay [2], the activity change, negative = inhibition was -9.57% [at 85.7 µM].

Turning to `CC(C)c1nccn1CCCNC(=O)c1ccc(N2CCCC(CO)C2)nc1` (centres undefined), the activity in assay [1] worked out at 2.58%; in assay [3], 6.68%; in assay [4], 5.49%. In addition, the activity change, negative = inhibition in assay [2] came to 1.26%.

As to `N#Cc1cc(CN2CCCC(C(=O)Nc3cccc(-c4ccc(F)cc4)c3)C2)c[nH]1` (centres undefined), the results for the activity in assay [1], in assay [3] and in assay [4] were -4.34%, -14.2% and -5.67%, respectively. In addition, in assay [2], the activity change, negative = inhibition is -9.38%.

Take `COCCn1ccc2c(C3=CCOCC3)nc(-c3cccc4[nH]ccc34)cc21`: the figures for the activity in assay [1], in assay [3] and in assay [4] were -2.42%, -12.7% and -36.9%, respectively. Further, the activity change, negative = inhibition in assay [2] was -9.46% [at 85.7 µM].

For `Cc1c(OCc2ccc(C(=O)O)o2)ccc2c(-c3ccccc3)cc(=O)oc12`, the activity in assay [1] is -33.2%; in assay [3] it was -34.7%; in assay [4] it was -33.9%. Moreover, the Potency in assay [2] was 24.1 µM (active).

With `CCN1CCN(c2nc3c(S(=O)(=O)c4ccc(C)cc4)nnn3c3ccccc23)CC1`, the activity is -6.68% in assay [1], -16.7% in assay [3] and -10.8% in assay [4]. Further, the activity change, negative = inhibition in assay [2] was -2.1%.

For `Cc1noc(C)c1-c1cnc(Nc2ccncc2)c2c1CCO2`, the figures for the activity in assay [1], in assay [3] and in assay [4] were 0.912%, -6.04% and 2.25%, respectively. In addition, the activity change, negative = inhibition in assay [2] worked out at 1.39% [at 85.7 µM].

In the case of `COc1cc2nc(N3CCCCC3)nc(NC3CCN(C)CC3)c2cc1OC`, the activity in assay [1] was 1.4%; in assay [3], -11.7%; in assay [4] it was -7.42%. Moreover, the activity change, negative = inhibition in assay [2] turned out to be 3.17%. In addition, the Potency in assay [5] is 18 µM (active).

Turning to `CC(=O)Cc1cc(=O)c2c(C)cc(O)c(C3OC(CO)C(O)C(O)C3O)c2o1` (centres undefined), the Potency result in assay [6] is “inactive”.

As for `COc1ccc(OC)c2c1cc1n2CC(C)(C(=O)NC2CCCCCC2)N(Cc2ccccn2)C1=O` (centres undefined), the results for the activity in assay [1], in assay [3] and in assay [4] were 3.33%, -20.5% and -2.24%, respectively. The Potency result in assay [2] is “inactive”.

As to `CCCC1=Nc2cc(C(=O)NCCCN3CCCCC3CC)ccc2Sc2ccc(C)cc21` (centres undefined), the activity in assay [1] was -2.37%; in assay [3] it was -7.02%; in assay [4], 1.37%. For the same compound, in assay [2], the activity change, negative = inhibition amounted to 6.53%.

In the case of `COc1ccc2[nH]c(CNc3cc(C4CC(N)C4)nc(C)n3)cc2c1` (centres undefined), the activity was -1.03% in assay [1], -9.73% in assay [3] and 3.97% in assay [4]. Also, the activity change, negative = inhibition in assay [2] was determined as 1.53%.

In the case of `NC(=O)c1cccc2[nH]c(-c3ccc([C@@H]4CCCN4)cc3F)nc12`, the figures for the activity in assay [1], in assay [3] and in assay [4] were -9.14%, -23.8% and -6.69%, respectively. Moreover, the activity change, negative = inhibition in assay [2] was -8.18%. The Potency entry in assay [6] was “inactive”. For the same compound, the Z-AUC in assay [7] is -0.692 (inactive); in assay [7] (measured here: PEO1 parental Z-AUC) it was -1.03; in assay [7] (measured here: PEO4 Z-AUC), -0.377.

Turning to `COc1cc2nc(N3CCCCC3)nc(NC3CCN(Cc4ccccc4)CC3)c2cc1OC`, the activity was 11.8% in assay [1], -38.9% in assay [3] and 1.57% in assay [4]. The figures for the Potency in assay [2] and in assay [5] were 0.968 µM (active) and 16.1 µM (active), respectively.

On to `CCOc1cc(OCC)c2c(-c3ccccc3)cc(=O)oc2c1`, for which the activity in assay [1] was -64.6%; in assay [3] it was -49.7%; in assay [4], -65.2%. Moreover, the Potency in assay [2] was 15.2 µM (active).
